Source: PubChem BioAssay (National Center for Advancing Translational Sciences (NCATS))
A selection: hits, their analogues and other compounds. The true share with any hit is near 10%.
RORgamma inh = ROR gamma (mouse) transcription inhibition. P51450. Drosophila S2 Gal4-RORgamma UAS-luciferase reporter, 20 h. Potency, µM (titrated, usually from 53.6 µM), for inactives: at the top dose activity change, negative = inhibition, usual class: inhibitors. 310,000 compounds, 5.4% hits. AID 2551; also: % is scaled to controls: 0 for no effect and ±100 for the full control effect; nearly all actives have a fitted effect of over 60% in size
Target sequence (P51450 whole entry, looked up, the tested form may be a part): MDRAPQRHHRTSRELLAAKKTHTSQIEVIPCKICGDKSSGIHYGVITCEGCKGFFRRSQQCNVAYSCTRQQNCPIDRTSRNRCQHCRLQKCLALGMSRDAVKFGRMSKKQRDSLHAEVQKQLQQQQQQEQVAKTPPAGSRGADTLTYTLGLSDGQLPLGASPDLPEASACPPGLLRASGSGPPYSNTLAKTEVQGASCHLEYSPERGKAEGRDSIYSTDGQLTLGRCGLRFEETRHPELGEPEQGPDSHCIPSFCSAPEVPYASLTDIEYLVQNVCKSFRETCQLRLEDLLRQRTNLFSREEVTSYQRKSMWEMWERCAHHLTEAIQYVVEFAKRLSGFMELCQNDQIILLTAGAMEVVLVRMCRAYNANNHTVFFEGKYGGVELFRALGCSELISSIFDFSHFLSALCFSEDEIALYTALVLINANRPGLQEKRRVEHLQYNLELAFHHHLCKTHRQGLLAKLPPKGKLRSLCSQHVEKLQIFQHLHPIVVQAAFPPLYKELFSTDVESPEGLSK
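Drosophila S2 cells stably expressing Gal4-DBD/mouse RORγ fusion under metallothionein promoter plus UAS-luciferase; compound 1 h, then 700 uM CuSO4 induction for 20 h at ambient temperature; inhibition read as reduced luminescence.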
VP16 counter = inhibits Gal4-VP16 luciferase reporter, ROR gamma counter-screen; 310,000 compounds, 3.5% hits; AID 2546; Drosophila S2 Gal4-VP16 UAS-luciferase, luminescence, 20 h; Potency, µM (series often up to 53.6 µM), for the others: at the top dose activity, negative = inhibition, hits mostly inhibitors;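 also: Gal4-VP16 expression switched on by copper sulfate through the metallothionein promoter; % is scaled to controls: 0 for no effect and ±100 for the full control effect; nearly all actives have a fitted effect of over 50% in size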
MCF10A rerep = DNA re-replication induction in MCF 10a cells. MCF 10A DNA re-replication, Hoechst nuclear intensity, 48 h. Potency, µM (highest dose often 46.1 µM), for the others: top-dose activity, positive = re-replication, usual class: activators. 350,000 compounds, 2.9% hits. AID 624296; also: % of control where 0% means no effect; nearly all actives have a fitted effect of over 50% in size
KB-V1 MDR tox = kills drug-selected multidrug resistant KB-V1 cells | 400,000 compounds, 3.4% hits | Potency, µM (highest dose often 46.1 µM), most hits filed as cytotoxic | KB-V1 MDR cells viability, CellTiter-Glo, 72 h; also: % is scaled to controls: 0 for no effect and ±100 for the full control effect; nearly all actives have a fitted effect of over 60% in size
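KB-V1 cells (P-gp-expressing MDR subline of KB-3-1) in phenol-red-free DMEM with 10% FBS were exposed to library compounds over a concentration series for 72 h at 37 degrees C. Viability read by CellTiter-Glo luminescence; concentration-effect curves fitted after normalization.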
KB-3-1 cytotox = kills parental KB-3-1 adenocarcinoma cells | 400,000 compounds, 1.4% hits | KB-3-1 viability, CellTiter-Glo ATP luminescence, 72 h | Potency, µM (doses to about 46.1 µM), most hits filed as cytotoxic; also: % is scaled to controls: 0 for no effect and ±100 for the full control effect; nearly all actives have a fitted effect of over 60% in size
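KB-3-1 cells, DMEM (no phenol red) + 10% FBS; compound by pin transfer, 72 h, 37 °C. Readout: CellTiter-Glo luminescence after 10 min. Data normalized, curve-fitted.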
SW480 rerep = induces DNA re-replication in SW480 colon adenocarcinoma cells. SW480 DNA re-replication, Hoechst DNA content imaging, 48 h. Potency, µM (titrated, usually from 46.1 µM), inactives show at the top dose re-replication activation, usual class: activators. 340,000 compounds, 1.8% hits. AID 624297; also: % of control where 0% means no effect; nearly all actives have a fitted effect of over 55% in size
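250 cells/well; 23 nL cpd via pin tool; 48 hr, 37 C, 5% CO2; Hoechst 40 min; imager read of total nuclear intensity, ex 405/em 500-530 nm.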
The depositor's hits bear a star; [ ] = dose if it differs, or a comment. Calls follow the shape of the dose curve; as a rule, active = well fitted curve in the direction sought with a large enough effect; inconclusive = small, poorly fitted or top-dose-only effect, or another doubt; inactive = no such curve, though single readings can be large; an effect the other way counts as inactive or inconclusive. Potency is read from the fitted curve at half-maximal effect.

Screening COc1ccccc1/C=C/C=N/NC(=O)CCn1cnc2ccccc21 returned RORgamma inh -15.0%, VP16 counter -8.4%, MCF10A rerep inconclusive, KB-V1 MDR tox inactive, KB-3-1 cytotox inactive and SW480 rerep 20.6µM*.
Screening CCOC(=O)CNC(=O)C12CC3CC(CC(C3)C1)C2 returned RORgamma inh -1.3%, VP16 counter 0.0%, MCF10A rerep 0.6%, KB-V1 MDR tox inactive, KB-3-1 cytotox inactive and SW480 rerep -6.6%.
For Cc1ccc(C(=O)Nc2sc3c(c2C(=O)O)CCCC3)o1 the results were RORgamma inh 5.7%, VP16 counter -13.1%, MCF10A rerep 0.1%, KB-V1 MDR tox inconclusive, KB-3-1 cytotox inconclusive and SW480 rerep 3.5%.
CCC(C)OC(=O)C[N+](C)(C)CCOC1CC2CCC1(C)C2(C)C (configuration not stated) was read as RORgamma inh inconclusive, VP16 counter -10.4%, MCF10A rerep inconclusive, KB-V1 MDR tox inactive, KB-3-1 cytotox 20.6µM* and SW480 rerep -12.9%.
Screening O=C1OC(c2ccc(F)cc2)=C/C1=C\c1ccc([N+](=O)[O-])o1 returned RORgamma inh -39.6% and VP16 counter inconclusive.
`O=S(=O)(Nc1cccc2cccnc12)c1ccc(S(=O)(=O)N2CCCC2)cc1` gave RORgamma inh 2.51µM*, VP16 counter 5.01µM*, MCF10A rerep inconclusive, KB-V1 MDR tox inconclusive, KB-3-1 cytotox inactive and SW480 rerep 2.91µM*.
Screening O=C(c1sc2ccccc2c1Cl)N(Cc1ccco1)C1CCS(=O)(=O)C1 (configuration not stated) returned RORgamma inh 17.2%, VP16 counter -7.2%, MCF10A rerep 0.4%, KB-V1 MDR tox inconclusive, KB-3-1 cytotox inactive and SW480 rerep -3.9%.
For COc1ccc(Nc2c(-c3ccco3)nc3ccc(C)cn23)cc1 the results were RORgamma inh 17.8µM*, VP16 counter -9.2%[10 µM], MCF10A rerep -1.5%, KB-V1 MDR tox inactive, KB-3-1 cytotox inactive and SW480 rerep 2.0%.
`Cc1nn(Cc2ccc(Cl)cc2Cl)c(C)c1NC(=O)NC12CC3CC(CC(C3)C1)C2` gave RORgamma inh 22.5%, VP16 counter 5.2%, MCF10A rerep inconclusive, KB-V1 MDR tox 14.6µM*, KB-3-1 cytotox inconclusive and SW480 rerep 2.7%.
For O=C(CC[C@H]1O[C@@H](n2ccc(=O)[nH]c2=O)[C@H](O)[C@@H]1O)N[C@H](Cc1ccccc1)C(=O)NCc1cccs1 the results were KB-V1 MDR tox inactive and KB-3-1 cytotox inactive.
`O=C(Nc1nncs1)c1cccc(S(=O)(=O)N2CCc3ccccc32)c1` gave RORgamma inh -8.8%, VP16 counter 7.3%, MCF10A rerep inconclusive, KB-V1 MDR tox inactive, KB-3-1 cytotox inactive and SW480 rerep 16.8%.
For CN(C)C(=S)NC(=NCc1ccc([N+](=O)[O-])cc1)c1ccccc1 the results were RORgamma inh 20µM*, VP16 counter -21.4%, MCF10A rerep -0.6%, KB-V1 MDR tox inactive, KB-3-1 cytotox inactive and SW480 rerep 11.7%.
`CC(=O)c1sc(=S)n(-c2ccccc2)c1C` gave RORgamma inh -8.6%, VP16 counter 4.2%, MCF10A rerep 12.4%, KB-V1 MDR tox inactive, KB-3-1 cytotox inactive and SW480 rerep 0.3%.
COCCN1CCN(C(=O)c2ccc3nc(Cc4ccc(OC)c(OC)c4)oc3c2)CC1 was read as RORgamma inh inconclusive, VP16 counter 7.08µM*, MCF10A rerep 17.3%, KB-V1 MDR tox inconclusive, KB-3-1 cytotox 4.61µM* and SW480 rerep inconclusive.
FC(F)(F)c1nnc2c(Sc3ccccc3)nc3ccccc3n12 was read as RORgamma inh -2.5%, VP16 counter -7.4%, MCF10A rerep inconclusive, KB-V1 MDR tox inconclusive, KB-3-1 cytotox 11.6µM* and SW480 rerep inconclusive.
Screening CCN1C(=O)[C@H]2[C@@H](c3ccc(C)cc3)N[C@]3(CCCN(Cc4cccn4C)C3=O)[C@H]2C1=O returned KB-V1 MDR tox inactive and KB-3-1 cytotox inactive.
`CCOc1ccc(Oc2ccc(NS(=O)(=O)c3cc(C(=O)O)ccc3Cl)cc2)cc1` gave MCF10A rerep -1.5%, KB-V1 MDR tox inactive, KB-3-1 cytotox inactive and SW480 rerep -2.5%.
`Cc1cccn2c(=O)c3cc(C#N)c(=O)n(Cc4cccnc4)c3nc12` gave RORgamma inh -39.6%, VP16 counter -3.9%, MCF10A rerep 2.59µM*, KB-V1 MDR tox inactive, KB-3-1 cytotox inactive and SW480 rerep 8.2µM*.
